# Assay outcomes deposited in PubChem BioAssay by National Center for Advancing Translational Sciences (NCATS).
# An excerpt weighted towards active compounds, which were near 6.2% of everything screened.
# KinaseGlo FLuc: counter-screen: inhibitors of Kinase-Glo firefly luciferase; Q27757; Kinase-Glo luciferase, ATP luminescence, 8 min; Potency, µM (doses to about 38.3 µM), inactives show top-dose activity change, negative = inhibition, hits mostly inhibitors; hit rate 0.28% among 200,000; AID 1379; note: nearly all actives have a fitted effect of over 60% in size
#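 Light output from Kinase-Glo luciferase with luciferin and 10 uM ATP in 50 mM imidazole pH 7.2, KCl, MgCl2, Tween 20, BSA; compound pin-delivered, 8-min ambient incubation, then luminescence read.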
# RORg inh: inhibitors of mouse ROR gamma transcriptional activity; P51450; Drosophila S2 Gal4-RORgamma UAS-luciferase reporter, 20 h; Potency, µM (series often up to 53.6 µM), for the others: top-dose activity change, negative = inhibition, actives largely listed as inhibitors; hit rate 5.4% among 310,000; AID 2551; note: nearly all actives have a fitted effect of over 60% in size
# Target sequence (P51450 whole entry, looked up, the tested form may be a part): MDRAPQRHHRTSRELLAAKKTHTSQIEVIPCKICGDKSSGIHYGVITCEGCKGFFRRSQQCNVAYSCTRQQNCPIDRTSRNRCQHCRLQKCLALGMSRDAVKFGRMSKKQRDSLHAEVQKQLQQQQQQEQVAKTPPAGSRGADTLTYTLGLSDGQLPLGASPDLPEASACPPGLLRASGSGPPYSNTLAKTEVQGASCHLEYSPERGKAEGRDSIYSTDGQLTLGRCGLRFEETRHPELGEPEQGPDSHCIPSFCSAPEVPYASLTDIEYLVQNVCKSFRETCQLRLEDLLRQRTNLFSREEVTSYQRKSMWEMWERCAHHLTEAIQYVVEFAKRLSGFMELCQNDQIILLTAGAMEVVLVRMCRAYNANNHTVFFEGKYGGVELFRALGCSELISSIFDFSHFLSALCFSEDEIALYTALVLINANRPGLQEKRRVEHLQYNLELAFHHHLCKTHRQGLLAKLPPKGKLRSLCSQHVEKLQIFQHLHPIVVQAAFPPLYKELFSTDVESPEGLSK
#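 Luminescence from a UAS-regulated Photinus luciferase reporter in stably transfected Drosophila Schneider cells is measured; decreased signal marks ROR gamma inhibition. Fusion expression is induced by 700 uM copper sulfate for 20 hr.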
# Gal4-VP16 FLuc: inhibits Gal4-VP16 luciferase reporter, ROR gamma counter-screen; AID 2546; hit rate 3.5% among 310,000; Potency, µM (titrated, usually from 53.6 µM), inactives show top-dose activity, negative = inhibition, usual class: inhibitors; Drosophila S2 Gal4-VP16 UAS-luciferase, luminescence, 20 h;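 note: Gal4-VP16 expression switched on by copper sulfate through the metallothionein promoter; nearly all actives have a fitted effect of over 50% in size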
# * = called active by the depositor; ? = inconclusive; nt = no result given; ! = not confirmed by another sample; [ ] = dose if it differs, or a comment. Calls come from the whole dose curve; as a rule, active = well fitted curve in the direction sought with a large enough effect; inconclusive = small, poorly fitted or top-dose-only effect, or another doubt; inactive = no such curve, though single readings can be large; an effect the other way counts as inactive or inconclusive. % is set by controls: 0 for no effect and ±100 for the full control effect; potency is the fitted concentration of half-maximal effect.
SMILES,KinaseGlo FLuc,RORg inh,Gal4-VP16 FLuc
CCOc1ccc2c(c1)-c1c(ssc1=S)C(C)(C)N2C(=O)CSC1=NCCS1,4%,3.2µM*,7%
Oc1ccc(CNc2ccc(F)cc2)c2cccnc12,2%,11µM*,?
CC(C)c1nc2c(c(=O)n(C)c(=O)n2C)n1C,nt,22%,4%
Oc1cc(O)c2c(c1)O[C@@H](c1ccc(O)c(O)c1)[C@H](O[C@@]1(c3cc(O)c(O)c(O)c3)Oc3cc(O)cc(O)c3[C@H](O)[C@@H]1O)C2,-4%[7.66 µM],nt,nt
Cc1ccnc(NC(c2ccccn2)c2c(C)[nH]c3ccccc23)c1 (configuration not stated),4%,0%,-12%
CCOCCCNC(=S)N1CCN(c2nc(-c3ccc(F)cc3)cs2)CC1,nt,36%[1.91 µM],?
N#C/C(=C(/O)CN1CCOCC1)c1nc2ccccc2s1,2%,22%,-1%
COCCNC(=O)C1CCC(Cn2c(=S)[nH]c3ccccc3c2=O)CC1 (configuration not stated),4%,-29%,15%
Cc1ccc(OCC(=O)NNC(=O)CSc2nnc(-c3ccc(C)cc3)n2C)cc1,2%,0%[10 µM],-1%
CCOc1cc(/C=N/NC(N)=O)ccc1OC(=O)c1ccc(C)cc1,19%,-13%,1%
Cc1nn(C)c(C)c1CN(Cc1nc(-c2cc(F)ccc2F)oc1C)C1CC1,-1%,28µM*,-9%
CCN(CC)S(=O)(=O)c1ccc(NC=C(C#N)C#N)cc1,nt,31%,-3%
O=C(NNC(=S)Nc1ccc(Cl)c(Cl)c1)c1cccc([N+](=O)[O-])c1,nt,-41%,-4%
CCOC(=O)CN1C=C(c2ccc3ccccc3n2)C(C[N+](=O)[O-])c2ccccc21 (configuration not stated),14%,29%,-23%
C=C(C)C1Cc2c(C)nn(-c3cccc4cccnc34)c2C1 (configuration not stated),nt,14µM*,-27%
S=C(NCc1ccccc1)Nc1nccs1,nt,0.89µM*,1.3µM*
O=C(COc1ccc(F)cc1)NCCCn1ccnc1,nt,0%,-6%
O=C(NNC(=O)c1cccc([N+](=O)[O-])c1)c1ccncc1,-3%,1%,7%
COCC(C)N=C1NN=C(c2cccs2)C(CC(=O)O)S1 (configuration not stated),3%,2µM*,11µM*
CCCCCC1=C2CNC(CCC)(C(=O)OC)C=C2C(C)C1=O (configuration not stated),-5%,23%,-3%
CC(NC(=O)CCCOc1ccc(Cl)cc1)c1ccccc1 (configuration not stated),1%,-22%,-3%
O=C(NCc1ccccn1)c1ccc2ccccc2n1,0%,3.5µM*,10µM*
CNC(=S)N/N=C(\C)c1cccc(C(F)(F)F)c1,3%,1.1µM*,3.5µM*
NNC(=O)c1c(O)c2cccc3c2n(c1=O)CCC3,nt,-21%,2%
CCNc1ncc2nc(CCc3ccccc3)c(=O)n(-c3ccccc3)c2n1,-4%,-28%,-8%
SMILES,KinaseGlo FLuc,RORg inh,Gal4-VP16 FLuc
CC(=O)CC(=O)Nc1ccc(Nc2ccccc2)cc1,2%,40%,23%
CCC(CC)c1nnc(NC(=O)c2ccc(S(=O)(=O)N3CCc4ccccc4C3)cc2)s1,2%,0%,-2%
Cc1ccc(-c2c(C(=O)N/N=C/c3cccc(Cl)c3)nnn2-c2nonc2N)cc1,nt,-19%,-4%
CN1CCN(S(=O)(=O)c2cccc(C(=O)Nc3nccs3)c2)CC1,nt,-14%,5%
O=c1oc2ccccc2c(O)c1Cc1cc(Cl)c2cccnc2c1O,nt,0.79µM*,1.1µM*
CCOC(=O)N1CCN(C(=S)NC(=O)c2c(-c3c(Cl)cccc3Cl)noc2C)CC1,-1%,0.25µM*,0.79µM*
Cc1cccc(C(=O)NC(=S)NNC(=O)c2cccs2)c1,-2%,?,-18%
COCCn1c(/C=C/c2ccccc2)nc2ccccc21,?,11µM*,?
Fc1cccc(NC(=S)NCCN2CCOCC2)c1,-2%,?,6%
O=C(CNC(c1ccccc1)c1ccccc1)NCc1ccccc1Cl,nt,29%,-13%
Fc1ccc(/C=N/NC(=S)Nc2cccnc2)cc1F,1%,-2%,1%
O=S(=O)(c1ccccc1)N1CCC2(CCN(C(c3ccccc3)c3ccccc3)CC2)CC1,0%,-22%,-9%
N#Cc1c(-c2ccc(Cl)cc2)ccnc1N1CCOCC1,9%,16%,0%
CC(C)=NOc1nc(N2CCOCC2)nc(N2CCOCC2)n1,nt,-21%,-4%
COc1ccc(-c2cc3nc(C)cc(-c4ccc(OC)cc4)n3n2)cc1,nt,8%,1%
CCCCCC(=O)O[C@H](CC(=O)O)C[N+](C)(C)C,0%,13%,-8%
Cc1ccc(NS(=O)(=O)N2CCOCC2)cc1Cl,nt,0.35µM*,30%
O=C(Cl)COCc1ccccc1,nt,-14%,-1%
COc1ccc(NC(=O)c2cc(-c3ccc(C)o3)nc3ccccc23)cc1OC,6.3µM*,16%,-2%
CN1CCN(S(=O)(=O)c2ccc(NC(=S)NC(=O)C3CCC3)cc2)CC1,-1%,-6%,-2%
COc1ccc(C(=O)Nc2cc(C)on2)cc1[N+](=O)[O-],1%,5%,4%
Cc1cc(N2C(=O)C=CC2=O)c([N+](=O)[O-])cc1C,-1%,7.1µM*,4.5µM*
CCN(Cc1ccncc1)C(=S)NCc1ccccc1,6%,6%,1%
FC(F)(F)c1cc(NC(=S)NC23CC4CC(CC(C4)C2)C3)cc(C(F)(F)F)c1,2%,-18%,?
COc1ccccc1NC(=O)NCCc1c[nH]c2ccccc12,nt,21%,0%
SMILES,KinaseGlo FLuc,RORg inh,Gal4-VP16 FLuc
O=C1c2ccccc2-c2nnc(-c3ccc(O)cc3)cc21,11µM*,?,?
Nc1ncnc2nn([C@H]3O[C@@H](CO)[C@@H](O)[C@H]3O)nc12,-1%[7.66 µM],nt,nt
O=C(/C=C/c1ccccc1)N1CCCC1CO (configuration not stated),nt,3%[10 µM],-4%[10 µM]
CN(C)S(=O)(=O)c1ccc(NC(=O)COC(=O)C2CC3CCCC(C2)C3=O)cc1 (configuration not stated),2%,3%,3%
Cc1ccc(C(=O)COC(=O)c2ccc(O)cc2)cc1,-4%,?,11µM*
CSc1cccc(NC(=S)N2CCC(N(C)C3CCCCC3C)CC2)c1 (configuration not stated),-1%,13µM*,-71%
COc1ccc(/C=N/Nc2cc(C)nc3ccc(OC)cc23)c(OC)c1,nt,11µM*,10µM*
Cn1c(Cn2nnc(-c3ccccc3)n2)nnc1SCc1ccccc1Cl,1%,6%,11µM*
COc1ccc(CN2CCN(S(=O)(=O)c3ccc(NC(C)=O)cc3)CC2)c(OC)c1OC,2%,4%,-11%
COc1cc2c(Cc3c4c5c(cc(OC)c(OC)c5c5c(OC)c(OC)ccc35)CCN4C)c3c4c(cc(OC)c(OC)c4c2cc1OC)CCN3C,-8%,-1%,4%
COc1cccc(N/C=C/C(=O)c2ccc(OC)c(OC)c2)c1,nt,15%,23%
COc1cccc(CC(=O)N2CCC(CCC(=O)Nc3cccc(OC)c3)CC2)c1,nt,13%,-13%
Cc1snc(SCC(=O)N/N=C(\N)COc2ccc(F)cc2)c1C#N,-4%,2.5µM*,4.5µM*
CN(Cc1ccco1)c1ccnc(-c2ccoc2)n1,1%,-13%,-16%
COc1cc(NS(C)(=O)=O)ccc1Cc1c2ccccc2nc2ccccc12,-2%,-17%,-14%
COCCNC(=S)N/N=C(\C)CCc1ccc2c(c1)OCO2,-1%,4.5µM*,10µM*
CCCCOc1cccc(C(=O)NC(=S)Nc2cccnc2)c1,-3%,11µM*,?
CCOc1ccccc1N(CC(=O)NCC1CCCO1)C(=O)CCC(=O)Nc1cc(C)on1 (configuration not stated),nt,-37%,8%
